Assay results as given in PubChem BioAssay (EPA / NIEHS).
Activity calls are given as the source filed them. The calls were made as follows: active = hit-call score of the fitted dose curve at least 0.9, where 1 is the maximum; inactive = score below 0.9.

Columns and labels:
Conditions in all cases: mRNA level, 48 h; actives raise or lower the signal
[1] = read-out: CYP3A5 (gene 1577); test: LTEA_HepaRG_CYP3A5: Life Technologies and Expression Analysis (LTEA) Assay for CYP3A5 using HepaRG (AID 2283493)
In short: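 mRNA induction or loss of CYP3A5 assessed in HepaRG after 48 h dosing, 100 uM top concentration, duplicate wells; TaqMan qRT-PCR with ACTB, GAPDH, POLR2A normalization; 0.5% DMSO as negative control.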

[2] = read-out: Fatty Acid-Binding Protein 1 (FABP1), FABP1 (gene 2168); test: LTEA_HepaRG_FABP1: Life Technologies and Expression Analysis (LTEA) Assay for Fatty Acid-Binding Protein 1 (FABP1) using HepaRG (AID 2283494)
In short: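 Differentiated human HepaRG cells were exposed in duplicate for 48 h in serum-free induction medium to 8-point half-log concentration series topping at 100 uM in 0.5% DMSO. FABP1 mRNA measured by TaqMan qRT-PCR, normalized to ACTB/GAPDH/POLR2A; bidirectional fit versus DMSO.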

[3] = read-out: Cytochrome P450 4A22 (Homo sapiens) (UniProt Q5TCH4); test: LTEA_HepaRG_CYP4A22: Life Technologies and Expression Analysis (LTEA) Assay for Cytochrome P450 4A22 (CYP4A22) using HepaRG (AID 2283495)
In short: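 Differentiated HepaRG cells in serum-free induction medium exposed 48 h in duplicate to eight half-log concentrations up to 100 uM in 0.5% DMSO. CYP4A22 mRNA quantified by TaqMan qRT-PCR, normalized to ACTB, GAPDH and POLR2A; bidirectional fit versus DMSO.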

[4] = read-out: Glutathione S-Transferase (GSTA2), GSTA2 (gene 2939); test: LTEA_HepaRG_GSTA2: Life Technologies and Expression Analysis (LTEA) Assay for Glutathione S-Transferase (GSTA2) using HepaRG (AID 2283497)
In short: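 Human HepaRG cells, plated 48 h, then exposed in serum-free induction medium for 48 h to eight half-log concentrations up to 100 uM in 0.5% DMSO, duplicate. GSTA2 mRNA by qRT-PCR, normalized to ACTB/GAPDH/POLR2A; bidirectional fit versus DMSO.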

[5] = read-out: Glutamate-cysteine ligase catalytic (GCLC), GCLC (gene 2729); test: LTEA_HepaRG_GCLC: Life Technologies and Expression Analysis (LTEA) Assay for Glutamate-cysteine ligase catalytic (GCLC) using HepaRG (AID 2283498)
In short: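 Differentiated human HepaRG cells, plated 48 h then switched to serum-free induction medium, were exposed in duplicate for 48 h to 8 half-log concentrations topping at 100 uM in 0.5% DMSO. GCLC mRNA was quantified by qRT-PCR against ACTB, GAPDH and POLR2A.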

[6] = read-out: growth arrest and DNA damage 45 (GADD45G), GADD45G (gene 10912); test: LTEA_HepaRG_GADD45G: Life Technologies and Expression Analysis (LTEA) Assay for growth arrest and DNA damage 45 (GADD45G) using HepaRG (AID 2283499)
In short: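 Differentiated human HepaRG cells, 48 h post-plating, exposed 48 h in serum-free induction medium to 8 half-log concentrations (top 100 uM, 0.5% DMSO) in duplicate. GADD45G mRNA measured by Fluidigm TaqMan qRT-PCR, normalized to ACTB, GAPDH, POLR2A; bidirectional fit versus DMSO.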

[7] = read-out: Glutamate-cysteine ligase regulatory (GCLM), GCLM (gene 2730); test: LTEA_HepaRG_GCLM: Life Technologies and Expression Analysis (LTEA) Assay for Glutamate-cysteine ligase regulatory (GCLM) using HepaRG (AID 2283500)
In short: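 Human liver HepaRG cultures receive test chemicals for 48 hours at up to 100 uM in 0.5% DMSO. GCLM expression is measured by qRT-PCR and analysed for increases or decreases against vehicle.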

[8] = read-out: Glutathione S-transferase M3 (GSTM3), GSTM3 (gene 2947); test: LTEA_HepaRG_GSTM3: Life Technologies and Expression Analysis (LTEA) Assay for Glutathione S-transferase M3 (GSTM3) using HepaRG (AID 2283501)
In short: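 Differentiated human HepaRG cells were exposed in duplicate for 48 h in serum-free induction medium, 8 points from 100 uM top in half-log steps, 0.5% DMSO. GSTM3 mRNA was measured by TaqMan qRT-PCR, normalized to ACTB, GAPDH and POLR2A; bidirectional fit versus DMSO.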

[9] = read-out: Heat shock 70 kDa protein 1 (HSPA1A), gene 3303; test: LTEA_HepaRG_HSPA1A: Life Technologies and Expression Analysis (LTEA) Assay for Heat shock 70 kDa protein 1 (HSPA1A) using HepaRG (AID 2283502)
In short: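 HSPA1A induction in human HepaRG liver cells is measured after 48 h of chemical treatment (100 uM maximum, 0.5% DMSO vehicle). Expression comes from qRT-PCR normalized to endogenous controls.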

[10] = read-out: Hypoxia-inducible factor 1-alpha (Homo sapiens) (UniProt Q16665); test: LTEA_HepaRG_HIF1A: Life Technologies and Expression Analysis (LTEA) Assay for Hypoxia-inducible factor 1 (HIF1A) Trancription factor using HepaRG (AID 2283503)
In short: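 HepaRG, 48 h exposure, 8-pt half-log series from 100 uM, 0.5% DMSO vehicle, duplicates. Readout: HIF1A transcript by qRT-PCR (Fluidigm array), housekeeping-normalised. Bidirectional curve fit vs DMSO baseline.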

[11] = read-out: 3-Hydroxy-3-Methylglutaryl-CoA Synthase 2 (HMGCS2), HMGCS2 (gene 3158); test: LTEA_HepaRG_HMGCS2: Life Technologies and Expression Analysis (LTEA) Assay for 3-Hydroxy-3-Methylglutaryl-CoA Synthase 2 (HMGCS2) using HepaRG (AID 2283504)
In short: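 Human HepaRG cells in serum-free induction medium were exposed in duplicate for 48 h to 8-point half-log series from 100 uM top in 0.5% DMSO. HMGCS2 mRNA measured by TaqMan qRT-PCR, normalised to ACTB, GAPDH, POLR2A; bidirectional fit versus DMSO.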

[12] = read-out: HGF (gene 3082); test: LTEA_HepaRG_HGF: Life Technologies and Expression Analysis (LTEA) Assay for Hepatocyte Growth Facto (HGF) using HepaRG (AID 2283505)
In short: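 Differentiated HepaRG cells in serum-free induction medium exposed 48 h in duplicate, 8 half-log concentrations from 100 uM in 0.5% DMSO. HGF mRNA by qRT-PCR, normalised to ACTB, GAPDH, POLR2A; bidirectional fitting.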

[13] = read-out: Insulin Like Growth Factor 1 (IGF1), IGF1 (gene 3479); test: LTEA_HepaRG_IGF1: Life Technologies and Expression Analysis (LTEA) Assay for Insulin Like Growth Factor 1 (IGF1) using HepaRG (AID 2283506)
In short: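 Using human HepaRG liver cells, IGF1 transcript induction or suppression is measured 48 h after dosing across eight concentrations capped at 100 uM. Values derive from bidirectional concentration-response fitting with DMSO as baseline.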

[14] = read-out: Insulin-like growth factor-binding protein 1 (IGFBP1), IGFBP1 (gene 3484); test: LTEA_HepaRG_IGFBP1: Life Technologies and Expression Analysis (LTEA) Assay for Insulin-like growth factor-binding protein 1 (IGFBP1) using HepaRG (AID 2283508)
In short: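 HepaRG cells, plated 48 h then switched to serum-free induction medium, exposed in duplicate for 48 h to 8-point half-log series from 100 uM in 0.5% DMSO. mRNA measured by qRT-PCR, normalized to ACTB/GAPDH/POLR2A; bidirectional fit versus DMSO.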

[15] = read-out: Interleukin 6 (IL6), IL6 (gene 3569); test: LTEA_HepaRG_IL6: Life Technologies and Expression Analysis (LTEA) Assay for Interleukin 6 (IL6) using HepaRG (AID 2283509)
In short: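 Differentiated human HepaRG cells, plated 48 h then switched to serum-free induction medium, were exposed in duplicate for 48 h to eight half-log concentrations up to 100 uM in 0.5% DMSO. IL6 mRNA measured by qRT-PCR, normalized to ACTB/GAPDH/POLR2A.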

[16] = read-out: Interleukin 6 Receptor (IL6R), IL6R (gene 3570); test: LTEA_HepaRG_IL6R: Life Technologies and Expression Analysis (LTEA) Assay for Interleukin 6 Receptor (IL6R) using HepaRG (AID 2283510);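 as to AC50: TaqMan qRT-PCR signal normalized to ACTB GAPDH and POLR2A housekeeping genes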
In short: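 Concentration-response in human liver HepaRG cells: eight concentrations from 100 uM downward by half-logs, 48 h exposure, 0.5% DMSO vehicle. IL6R mRNA change measured by qRT-PCR and fitted in both directions relative to vehicle.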

[17] = read-out: Potassium channel subfamily K member 1 (KCNK1), KCNK1 (gene 3775); test: LTEA_HepaRG_KCNK1: Life Technologies and Expression Analysis (LTEA) Assay for Potassium channel subfamily K member 1 (KCNK1) using HepaRG (AID 2283511)
In short: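 Differentiated human HepaRG cells in serum-free induction medium were exposed in duplicate for 48 h to 8 half-log concentrations up to 100 uM in 0.5% DMSO. KCNK1 mRNA was measured by TaqMan qRT-PCR, normalized to ACTB, GAPDH and POLR2A, and fitted bidirectionally versus DMSO.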

[18] = read-out: Keratin 19 (KRT19), KRT19 (gene 3880); test: LTEA_HepaRG_KRT19: Life Technologies and Expression Analysis (LTEA) Assay for Keratin 19 (KRT19) using HepaRG (AID 2283512)
In short: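 Differentiated HepaRG cells in serum-free induction medium, exposed 48 h in duplicate to 8 half-log concentrations up to 100 uM in 0.5% DMSO. KRT19 mRNA by qRT-PCR, normalized to ACTB, GAPDH, POLR2A; bidirectional fit vs DMSO.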

[19] = read-out: Cytochrome P450 7A1 (Homo sapiens) (UniProt P22680); test: LTEA_HepaRG_CYP7A1: Life Technologies and Expression Analysis (LTEA) Assay for Cytochrome P450 7A1 (CYP7A1) using HepaRG (AID 2283496)
In short: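 Gene expression endpoint in human HepaRG liver cells treated for 48 h with test chemicals (up to 100 uM, 0.5% DMSO). Values come from bidirectional concentration-response fitting versus DMSO.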

[20] = read-out: Intercellular Adhesion Molecule 1 (ICAM1), ICAM1 (gene 3383); test: LTEA_HepaRG_ICAM1: Life Technologies and Expression Analysis (LTEA) Assay for Intercellular Adhesion Molecule 1 (ICAM1) using HepaRG (AID 2283507)
In short: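 Differentiated human HepaRG cells in serum-free induction medium exposed 48 h in duplicate to 8 half-log concentrations (top 100 uM, 0.5% DMSO). ICAM1 mRNA quantified by TaqMan qRT-PCR, normalized to ACTB, GAPDH and POLR2A; bidirectional fitting versus DMSO.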

Chain of Hypoxia-inducible factor 1-alpha (Homo sapiens) (Q16665 whole entry, looked up): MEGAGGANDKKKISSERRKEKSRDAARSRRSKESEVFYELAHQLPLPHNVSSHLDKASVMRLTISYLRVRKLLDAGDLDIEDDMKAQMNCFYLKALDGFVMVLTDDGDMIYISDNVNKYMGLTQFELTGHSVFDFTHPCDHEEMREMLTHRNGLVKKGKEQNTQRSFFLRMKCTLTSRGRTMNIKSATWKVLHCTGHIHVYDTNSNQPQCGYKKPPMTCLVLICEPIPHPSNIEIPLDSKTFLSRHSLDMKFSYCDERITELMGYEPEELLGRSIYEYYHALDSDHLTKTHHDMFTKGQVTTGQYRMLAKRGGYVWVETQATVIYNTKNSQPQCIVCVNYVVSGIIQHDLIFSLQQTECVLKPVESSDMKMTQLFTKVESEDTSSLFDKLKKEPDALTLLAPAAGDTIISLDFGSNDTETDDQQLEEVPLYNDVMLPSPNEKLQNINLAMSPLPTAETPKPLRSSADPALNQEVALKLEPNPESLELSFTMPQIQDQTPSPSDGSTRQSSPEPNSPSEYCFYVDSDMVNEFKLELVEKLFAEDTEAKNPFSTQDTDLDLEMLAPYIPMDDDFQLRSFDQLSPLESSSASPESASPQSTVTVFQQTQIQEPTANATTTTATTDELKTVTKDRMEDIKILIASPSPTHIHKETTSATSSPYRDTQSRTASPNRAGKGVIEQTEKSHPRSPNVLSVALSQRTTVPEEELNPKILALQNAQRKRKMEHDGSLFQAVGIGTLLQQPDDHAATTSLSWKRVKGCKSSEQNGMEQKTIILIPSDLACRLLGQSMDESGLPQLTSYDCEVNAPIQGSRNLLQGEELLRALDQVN

O=C(NS(=O)(=O)/C=C/c1cccs1)c1ccc(F)cc1Br
outcome [1]: inactive | AC50 [2]: 26.6 µM (active) | outcome [3]: inactive | outcome [4]: inactive | outcome [5]: inactive | outcome [6]: inactive | outcome [7]: inactive | outcome [8]: inactive | outcome [9]: inactive | outcome [10]: inactive | AC50 [11]: 71 µM (active) | outcome [12]: inactive | AC50 [13]: 31.1 µM (active) | outcome [14]: inactive | outcome [15]: inactive | outcome [16]: inactive | outcome [17]: inactive | outcome [18]: inactive

CC1(C)C(=O)NC(=O)N1CO
outcome [2]: inactive | outcome [3]: inactive | outcome [19]: inactive | outcome [4]: inactive | outcome [5]: inactive | outcome [6]: inactive | outcome [8]: inactive | outcome [9]: inactive | outcome [10]: inactive | outcome [11]: inactive | outcome [12]: inactive | outcome [13]: inactive | outcome [20]: inactive | outcome [14]: inactive | outcome [15]: inactive | outcome [16]: inactive | outcome [17]: inactive | outcome [18]: inactive

N[C@@H](Cc1c[nH]c2ccccc12)C(=O)O
outcome [1]: inactive | outcome [2]: inactive | outcome [3]: inactive | outcome [4]: inactive | outcome [5]: inactive | outcome [6]: inactive | outcome [7]: inactive | outcome [8]: inactive | outcome [9]: inactive | outcome [10]: inactive | outcome [11]: inactive | outcome [12]: inactive | outcome [13]: inactive | outcome [14]: inactive | outcome [15]: inactive | outcome [16]: inactive | outcome [17]: inactive | outcome [18]: inactive

COC(=O)[C@H]1[C@H]2C[C@@H]3c4[nH]c5cc(OC)ccc5c4CCN3C[C@H]2C[C@@H](OC(=O)c2cc(OC)c(OC)c(OC)c2)[C@@H]1OC
AC50 [4]: 60.1 µM (active) | outcome [5]: inactive | AC50 [6]: 24.6 µM (active) | AC50 [8]: 42.2 µM (active) | AC50 [9]: 42.2 µM (active) | AC50 [11]: 57.8 µM (active) | outcome [12]: inactive | AC50 [13]: 54.4 µM (active) | AC50 [20]: 28.7 µM (active) | AC50 [14]: 47.7 µM (active) | AC50 [15]: 29.1 µM (active) | AC50 [16]: 42.2 µM (active) | outcome [17]: inactive | outcome [18]: inactive
